Experimental findings from PubChem BioAssay are described below.

Structures are written as SMILES. Activity calls are given as the source filed them.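 How the source made its calls: active means viability at or below 10% of carrier control in both of two separate runs; inconclusive means viability at or below 10% in only one of the two runs; inactive means the rest.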

This test is described as follows: reduced viability of SK-BR-3 breast cancer cells – cell-based, 24 h, human, pilot screen (AID 572).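 Further: compound exposure lasted between 18 and 24 h rather than exactly 24 h; 100% = carrier-treated control wells.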 Particulars: SK-BR-3 viability, CellTiter-Glo luminescence, at 10 µM, active compounds read low.
A word on the viability: it is a read-out of living cells in per cent, often relative to untreated cells. With `COc1ccccc1N1CCN(c2cc(N3CCCC3)nc(C)n2)CC1`, the viability was 75% (inactive). Take `COC(=O)CCn1nnc(-c2ccc(C)cc2)n1`: the viability was 90% (inactive). Under `Cc1cccc(-n2c(SCc3cc(=O)n4ccsc4n3)nc3ccccc32)c1` stands 93% (inactive). In the case of `COc1ccc(CCN2C(=O)CC(N3CCOCC3)C2=O)cc1` (configuration not stated), the viability is 88% (inactive). The value for `CCCCCCC(c1c(C)n(C)n(-c2ccccc2)c1=O)c1c(C)n(C)n(-c2ccccc2)c1=O` was 90% (inactive). For `CCCCSc1nnc([C@H](C)NC(=O)OC(C)(C)C)o1`, the viability is 97% (inactive). As for `Cc1c(N=C2SCC(=O)N2c2c(C)n(C)n(-c3ccccc3)c2=O)c(=O)n(-c2ccccc2)n1C`, the viability was 120% (inactive). For the molecule `Cc1nc2ccc(C(=O)O)cc2c2c1CC(C)S2` (configuration not stated), the viability is 93% (inactive). With `CC1(C)CC(=O)C(CC(=O)NC(=O)NCc2ccccc2)=C(O)C1`, the viability is 114% (inactive). Under `O=C(Nc1ccccc1Cl)c1c(F)c(F)c(F)c(F)c1F` stands 106% (inactive); under `COC(=O)c1ccc(CSc2nnnn2Cc2ccccc2)cc1`, 111% (inactive).

As to `Cc1ccc(F)cc1NC(=O)C1CCCN(c2ncccn2)C1` (configuration not stated), the viability was 100% (inactive). Under `O=C(NCc1ccccc1)C1CCCN(S(=O)(=O)c2cccnc2)C1` (configuration not stated) stands 92% (inactive); under `COc1cc(NS(=O)(=O)c2ccc(N)cc2)nc(OC)n1`, 109% (inactive); under `Cc1cc(=O)[nH]c(SCc2nc3ncccn3c2Br)n1`, 108% (inactive). The value for `CC(=O)OCC1=C(C(=O)O)N2C(=O)[C@@H](NC(=O)Cc3cccs3)[C@H]2SC1` was 141% (inactive); that for `CCc1nn(CC(=O)N2CCN(Cc3ccc4c(c3)OCO4)CC2)c(=O)c2cc3occc3n12` was 87% (inactive); that for `CC(=O)OC[C@H]1O[C@@H](n2ncc(=O)[nH]c2=O)[C@H](OC(C)=O)[C@@H]1OC(C)=O` was 103% (inactive).

With `Cc1cc(C)cc(-n2nnc(C(=O)NCc3ccc4c(c3)OCO4)c2N)c1`, the viability is 106% (inactive). The value for `C=CCNc1nc2c(c(=O)n(C)c(=O)n2C)n1CCCCCC` was 92% (inactive). Take `O=C(CSc1nc2ccccc2[nH]1)c1ccc2c(c1)OCO2`: the viability is 79% (inactive).

Regarding `NS(=O)(=O)c1cc2c(cc1Cl)NCNS2(=O)=O`, the viability is 73% (inactive).
